A selection: hits, their analogues and other compounds. The true share with any hit is near 4.6%.
D1 PAM: Potentiators of Human D1 Dopamine Receptor: qHTS; potentiation, % at 10 µM; 360,000 tested, 0.036% active; HEK293 TREx D1 cells, calcium flux, dopamine EC20 potentiation; D(1A) dopamine receptor (Homo sapiens), P21728; AID 504651, 2011; in the data active = potentiation above about 30%; note: 0% is about no effect
Target sequence (P21728 whole entry, looked up): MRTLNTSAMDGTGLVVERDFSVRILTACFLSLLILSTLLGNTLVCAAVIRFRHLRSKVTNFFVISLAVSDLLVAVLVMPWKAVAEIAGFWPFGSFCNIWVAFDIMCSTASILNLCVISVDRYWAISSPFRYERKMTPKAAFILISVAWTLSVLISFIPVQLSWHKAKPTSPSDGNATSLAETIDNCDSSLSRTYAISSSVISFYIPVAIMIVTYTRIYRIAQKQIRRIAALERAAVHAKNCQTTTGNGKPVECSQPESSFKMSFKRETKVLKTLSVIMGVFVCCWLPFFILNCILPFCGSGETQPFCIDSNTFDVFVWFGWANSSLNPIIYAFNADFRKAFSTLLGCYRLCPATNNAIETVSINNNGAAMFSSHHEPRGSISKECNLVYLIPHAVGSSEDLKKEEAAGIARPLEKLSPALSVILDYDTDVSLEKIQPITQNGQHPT
TRHR enhancer: qHTS for Small Molecule Agonists and Allosteric Enhancers of Human TRH Receptor: Primary Screen for Enhancers; Thyrotropin-releasing hormone receptor (Homo sapiens), P34981; TRHR cells, fluo-8 calcium fluorescence, EC20 TRH enhancement; enhancement, % at 2 µM; 360,000 tested, 0.66% active; in the data active = enhancement above about 30%; note: 0% is about no effect
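TRHR-expressing cells loaded with fluo-8 calcium dye were read kinetically (ex 480/em 530) during compound addition, then stimulated with an EC20 of TRH (10 nM final). Enhancement of the Gq-mediated intracellular calcium response was scored.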
TRHR ag: qHTS for Small Molecule Agonists and Allosteric Enhancers of Human TRH Receptor: Primary Screen for Agonists; TRHR cells, calcium flux fluo-8, FDSS agonist mode; AID 493084, 2011; Thyrotropin-releasing hormone receptor (Homo sapiens), P34981; activation, % at 2 µM; 360,000 tested, 0.18% active; note: 0% is about no effect
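TRHR-expressing cells loaded with fluo-8 calcium dye; 23 nL library compound pin-transferred, kinetic FDSS fluorescence (Ex 480/Em 530) recorded about 180 s for agonist-induced calcium release, before a 10 nM TRH EC20 addition for potentiator mode.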
D1 ag: Allosteric Agonists of the Human D1 Dopamine Receptor: qHTS. HEK293 T-REx D1 cells, calcium flux, agonist mode. 360,000 tested, 1% active. activation, % at 2 µM. AID 504660, 2011. D(1A) dopamine receptor (Homo sapiens), P21728; note: 0% is about no effect
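Agonism was scored from calcium flux recorded over 180 s (1 read/s) after pintool compound addition, following a 10-cycle baseline. Cells were inducible force-coupled HEK293 TREx D1, plated overnight at 30 C and loaded with no-wash calcium dye.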
D1 antagonist: Antagonist of Human D 1 Dopamine Receptor: qHTS; activity change, negative = inhibition, % at 10 µM; D(1A) dopamine receptor (Homo sapiens), P21728; AID 504652, 2011; 360,000 tested, 3.2% active; HEK293 TREx D1 cells, calcium flux, dopamine EC80; hits give low values; in the data active = activity change below about -30%; note: % is set by controls: 0 for no effect and ±100 for the full control effect
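Using tetracycline-induced force-coupled D1 Hek293 cells and a calcium dye, signals were followed for 180 s after compound, then for 180 s after EC80 dopamine, to detect inhibitors.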
Numbers without * were called inactive; nt = not tested or not shown. Cut-off read from the data, not from the text of the source, unless noted: active = activation above about 30%; inactive = the rest.

SMILES | D1 PAM | TRHR enhancer | TRHR ag | D1 ag | D1 antagonist
Cc1ccc(Sc2c(C)nn(C(=O)COc3ccc(F)cc3)c2C)cc1 | -4.2 | 0.3 | -0.7 | 10.6 | -4.0
CCS(=O)(=O)c1nc(S(=O)(=O)c2ccc(C)cc2)c(NCC(C)C)s1 | 3.2 | -4.0 | -1.9 | 0.8 | 0.5
Cc1cc(N2CCN(c3ccccc3)CC2)nc(NCc2ccccc2)n1 | -3.7 | 1.5 | 1.1 | 7.5 | -49.5*
Cc1cn(C)c(CC(=O)Nc2cccc(C#N)c2)c1C(=O)O | -1.8 | 32.1* | 0.1 | -0.4 | -13.7
O=C(NCc1ccccc1CN1CCCC1)c1ccc(Cl)c(S(=O)(=O)N2CCCC2)c1 | -7.7 | -1.7 | -0.2 | 12.1 | -51.1*
C/C(=N\NC(=O)c1cccc(N/N=C(\C)c2ccccc2)c1)c1ccccc1 | -13.5 | -9.8 | 2.0 | -0.8 | -11.7
COC(=O)Cn1c(=O)n(CCc2ccccc2)c(=O)c2c3c(sc21)CCCC3 | -6.0 | 13.0 | 0.5 | 2.0 | -3.9
CN(c1cccc(NC(=O)c2ccc(Cl)c(S(=O)(=O)Nc3ccccc3)c2)c1)S(C)(=O)=O | 4.2 | -3.0 | -1.5 | 4.8 | -41.9*
CCCCn1c(=O)[nH]c2nc3cc(N)ccc3nc2c1=O | -4.7 | 9.3 | 108.1* | 207.4* | 12.7
CC1CCN(CCCNC(=O)C2CCC(CNS(=O)(=O)c3cccc4nsnc34)CC2)CC1 (configuration not stated) | 2.8 | 8.6 | 0.5 | 0.3 | -5.5
CCc1ccc(CN(C(=O)Nc2cccc(Cl)c2)c2ccccn2)cc1 | -0.1 | 1.7 | -1.9 | 31.3* | -18.5
CCOc1ccccc1NC(=O)CSc1cc(=O)n(CC)c2ccccc12 | 3.5 | -6.5 | -0.3 | 19.7 | -6.6
CCCOc1ccc(C(=O)Nc2nonc2-c2ccc(OCC)cc2)cc1 | 0.7 | 7.2 | 0.6 | 2.9 | -18.5
COc1cc(/C=C(\C#N)C(=O)c2c[nH]c3ccccc23)cc(OC)c1O | -2.0 | -1.1 | 19.6 | 45.2* | -3.9
COc1cccc(-c2c(C(=O)N/N=C/c3ccncc3)nnn2-c2nonc2N)c1 | -5.7 | 12.9 | -0.4 | 4.0 | 7.2
Cc1nc(Nc2ccccc2)sc1C(=O)c1ccc(F)cc1 | -3.4 | 1.0 | -0.3 | -0.4 | -5.8
Cc1cccc(N2CCN(C(=O)Cn3c(=O)c4cccn4c4ccc(F)cc43)CC2)c1C | -1.8 | 3.7 | 0.5 | 0.8 | 3.0
Cc1ccc(C)c2[nH]c(=O)c(CN(CCN3CCCC3)C(=O)Nc3cccc(Cl)c3)cc12 | -11.3 | 3.0 | 0.0 | 39.0* | -12.3
Cc1ccc(Cn2c(C(=O)O)c(CNCc3cccs3)c3ccc(C)cc32)cc1 | 7.5 | -2.2 | -0.3 | 1.4 | 22.4
CC1c2cc3c(cc2CCN1C(=O)c1ccc(Br)cc1)OCCCO3 (configuration not stated) | -8.9 | -8.2 | 0.1 | 1.0 | -47.2*
COc1cccc(-c2nc3ccccc3s2)c1O | -2.5 | 0.1 | 0.8 | 2.6 | -3.1
COc1cccc(CNC(=O)Cn2c(=O)cc(C(F)(F)F)c3c(C)nn(C)c32)c1OC | 1.4 | -2.1 | -0.7 | 4.1 | 39.5
COc1ccc(NC(=O)c2c(NC(=O)COc3ccccc3)sc3c2CCCCC3)cc1 | 3.2 | -5.8 | 0.1 | -1.0 | -36.8*
CCN(C(=O)COc1ccc(F)cc1Br)c1c(N)n(Cc2ccccc2)c(=O)[nH]c1=O | -4.3 | -4.5 | 0.0 | 1.9 | -40.5*
COc1ccc(-c2cc(C(=O)Nc3cccc(O)c3)on2)cc1OC | 1.1 | -2.9 | -0.6 | 1.2 | 8.1
SMILES | D1 PAM | TRHR enhancer | TRHR ag | D1 ag | D1 antagonist
Cc1ccccc1CNCCCSc1nnnn1-c1ccccc1 | -1.2 | -2.5 | 0.2 | 35.6* | 4.0
O=C(COc1ccccc1)Nc1ccc(C(=O)OCc2cc(=O)n3nc(C4CC4)sc3n2)cc1 | -0.1 | 8.6 | 0.4 | 1.1 | -23.0
CCOC(=O)N1CCN(c2cc(=O)n(Cc3ccc(F)cc3)c(=O)[nH]2)CC1 | -2.0 | 2.3 | 0.6 | 0.8 | -36.8*
Cc1ccc(NC(=O)c2c(NC(=O)c3ccccc3)sc3c2CCC3)cc1 | 0.1 | -6.7 | -0.2 | -1.7 | -10.7
Cn1cc(S(=O)(=O)c2ccc(Cl)cc2)c(=O)c2cc(F)c(N3CCCCCC3)cc21 | 1.0 | 34.7* | 0.5 | -0.4 | 6.9
Cc1ccc(NC(=O)NCc2cccnc2)cc1C | 1.8 | 10.1 | -0.3 | 0.9 | 0.7
O=c1[nH]c2ccccc2nc1/C=C(\O)c1cccs1 | 5.5 | 6.4 | 114.9* | 279.5* | -6.0
Clc1nc(-c2n[nH]nc2Cl)n[nH]1 | -6.0 | -0.5 | 0.0 | -0.1 | -31.2*
CC(=O)Nc1cccc(NC(=O)c2ccc(COc3ccccc3)cc2)c1 | nt | 19.7 | -1.9 | 36.1* | 6.3
Cn1nnnc1SCCCNCc1ccccc1OCc1ccc(Cl)cc1 | -0.1 | -8.7 | 1.7 | 75.1* | -38.8*
Cc1ccc(NC(=O)N2CCc3cc(S(=O)(=O)N4CCC(C)CC4)ccc32)cc1F | -4.1 | 2.8 | -0.4 | -0.2 | -8.7
CCc1ccc(C(=O)c2cn(CC(=O)Nc3ccc4c(c3)OCO4)c3ccc(OC)cc3c2=O)cc1 | -1.2 | 1.9 | -0.2 | 2.2 | -2.0
O=S(=O)(Nc1cccc(F)c1)c1ccc2[nH]c3c(c2c1)CCCCC3 | -2.0 | -5.8 | 1.2 | 3.3 | 22.1
CCC(=O)N1c2ccccc2CC1C(=O)NCCN1CCN(c2ccccc2F)CC1 (configuration not stated) | -1.1 | -0.8 | 0.2 | -0.7 | -3.5
CCCn1nnc(NC(=O)/C=C/c2ccc(C(C)C)cc2)n1 | -9.3 | 3.0 | -0.5 | 38.3* | -18.9
Cc1ccc(S(=O)(=O)c2nc(-c3cccs3)oc2N2CCC(C)CC2)cc1 | 0.7 | 10.2 | -0.7 | 3.0 | 7.7
Cc1cc(/C=C2\C(=N)N3N=C(C(C)C)SC3=NC2=O)c(C)n1Cc1ccccc1 | -1.7 | -2.6 | 1.2 | 111.7* | -40.0*
CC(C)CCn1c(=O)c2sccc2n2c(CCCC(=O)NC(C)C)nnc12 | -4.8 | 10.5 | -1.5 | 0.0 | -1.0
COC(=O)CN1C(=S)N(c2ccc(Cl)cc2)C(=O)C1CC(=O)Nc1ccccc1 (configuration not stated) | -3.5 | 22.5 | -0.3 | 3.2 | -31.9*
Cc1ccc(-c2nc(S(=O)(=O)c3ccc(Cl)cc3)c(N3CCCCC3)o2)cc1 | -0.4 | 4.8 | -1.2 | -1.2 | 7.4

High-throughput results as filed in PubChem.
